# Results taken from PubChem BioAssay AID504809 (National Center for Advancing Translational Sciences (NCATS), 2011).
# Records with an inconclusive call do not appear. A number with no mark means an inactive call. Active and inactive are the calls of the source. Calls follow the shape of the dose curve; as a rule, active = well fitted curve in the direction sought with a large enough effect; inconclusive = small, poorly fitted or top-dose-only effect, or another doubt; inactive = no such curve, though single readings can be large or run the other way.
# Test: Followup screen for small molecules that induce DNA re-replication in MCF 10A normal breast cells
# Conditions: MCF 10A DNA re-replication, Hoechst nuclear intensity, 48 h; series mostly up to 46.1 µM; re-replication activation: at the top concentration
# Source text: NIH Molecular Libraries Probe Production Network [MLPCN] NIH Chemical Genomics Center [NCGC] MLPCN Grant: Fast Track K99 CA136555 Assay Provider: Melvin DePamphilis, NICHD, NIH Assay Overview Eukaryotic cells normally restrict genome duplication to once per cell division. When this process is aberrant, DNA re-replication occurs when cells reinitiate DNA replication before the first round of replication is complete. DNA re-replication induces the DNA damage response, arrests cell proliferation, and triggers apoptosis. The cell cycle components cyclin A, Cdt-1, Cdc6 and geminin are critical regulators of this process and their misregulation results in DNA re-replication in normal and cancer cells. To identify compounds that induce re-replication in normal cells, an image-based assay was used to measure DNA content of nuclei, as detected by the fluorescent DNA binding dye, Hoechst. Cell nuclei were imaged by a fluorescence scanning plate imager and compounds that induce DNA re-replication were identified by the increase of nuclei with elevated fluorescence intensity.
# Assay Protocol Summary For screening, 250 cells in 5 uL/well were dispensed into black clear 1536-well plates (Aurora) using a solenoid-based dispenser. Following transfer of 23 nL compound or DMSO vehicle by a pin tool, the plates were incubated 48 hr at 37 C and 5% CO2. After addition of 1 uL/well Hoescht stain, the plates were incubated 40 min at 37 C, 5% CO2 and total intensity of fluorescent objects (nuclei) were enumerated by an Acumen Explorer Ex3 (TTP LabTech) fluorescence scanning plate imager (405 nm excitation, 500-530 nm emission). Keywords: NIH Roadmap, MLPCN, MLI, MLSMR, qHTS, NCGC, DNA replication, cancer
Structure (SMILES),re-replication activation [%],Potency
NCC#Cc1ccccc1,14.6,
CC(C)NP(=O)(NC(C)C)OP(=O)(NC(C)C)NC(C)C,-3.1,
COc1cc([C@@H]2c3cc4c(cc3[C@H](O)[C@@H]3COC(=O)[C@H]23)OCO4)cc(OC)c1OC,,26.8 nM (active)
